{"source": "PubChem BioAssay AID624483", "about": "(NMMLSC, 2012)", "note": "In all, about 360,000 compounds went through this assay and about 11,000 (3.1%) were called active. Another 2% or so got no clear call; they are omitted. Cut-off read from the data, not from the text of the source: active = fluorescence intensity above about 16000; inconclusive = no clear call, values can overlap the other calls; inactive = below that. The full list was thinned out, with actives kept by preference."}
{"assay": "compound fluorescence in toxin protease inhibitor counterscreen, primary screen, artefact control for toxin protease inhibitor project, biochemical, multiplex microsphere, HTS (AID 624483)", "details": "compound autofluorescence counterscreen, microsphere flow cytometry; stronger effect = higher value"}
{"smiles": "COc1ccc(CCn2c(O)c(C=NC3CC3)c(=O)[nH]c2=O)cc1OC", "fluorescence intensity": "3180 (inactive)"}
{"smiles": "NC(=O)Cc1ccc2sc(-c3ccccc3)nc2c1", "fluorescence intensity": "2610 (inactive)"}
{"smiles": "O=C(O)C1CCCN1S(=O)(=O)c1ccc2c(c1)CCC2", "note": "(stereo not drawn)", "fluorescence intensity": "7810 (inactive)"}
{"smiles": "Cc1cc(N2CCN(c3ccc(F)cc3)CC2)n2ncnc2n1", "fluorescence intensity": "3960 (inactive)"}
{"smiles": "CC1Cc2ccccc2N1C(=O)CSc1nnc(C2CC2)n1C", "note": "(stereo not drawn)", "fluorescence intensity": "4920 (inactive)"}
{"smiles": "CN(C)CCNC(=O)c1cccc(-c2cnc3c(NC=O)cc(-c4cccc(C(F)(F)F)c4)cn23)c1", "fluorescence intensity": "3700 (inactive)"}
{"smiles": "CC(OC(=O)CN1C(=O)c2ccccc2C1=O)C(=O)c1ccccc1", "note": "(stereo not drawn)", "fluorescence intensity": "8630 (inactive)"}
{"smiles": "CC(=O)Nc1cc(-c2ccc(N3CCN(C)CC3)cc2)cn2c(-c3cccc(C(=O)N(C)C)c3)cnc12", "fluorescence intensity": "2910 (inactive)"}
{"smiles": "Clc1ccc(-c2cccc3nccn23)cc1", "fluorescence intensity": "3770 (inactive)"}
{"smiles": "COc1ccc(-c2ccc(Nc3ccc(S(=O)(=O)N4CCCC4)cc3)nn2)cc1OC", "fluorescence intensity": "22500 (active)"}
{"smiles": "O=C(NCc1cccnc1)c1cc(C2CCCN(C(=O)CCCc3ccccc3)C2)on1", "note": "(stereo not drawn)", "fluorescence intensity": "3480 (inactive)"}
{"smiles": "COC(=O)c1sc(=S)n(-c2ccccc2)c1N", "fluorescence intensity": "20900 (active)"}
{"smiles": "COc1cc(NC(=O)c2cc(-c3ccc(F)cc3OC(C)C)n[nH]2)cc(OC)c1OC", "fluorescence intensity": "3570 (inactive)"}
{"smiles": "CCS(=O)(=O)Nc1cc(C(=O)OC)ccc1C(=O)OC", "fluorescence intensity": "20300 (active)"}
{"smiles": "CC1CCC(NS(=O)(=O)c2ccc3c(c2)CC(=O)N3)CC1", "note": "(stereo not drawn)", "fluorescence intensity": "6000 (inactive)"}
{"smiles": "CCOC(=O)c1cc2cc(C)ccc2[nH]1", "fluorescence intensity": "4370 (inactive)"}
{"smiles": "CC1CCCCC1NC(=O)CSc1nnc(-c2ccncc2)n1CCCN(C)C", "note": "(stereo not drawn)", "fluorescence intensity": "4240 (inactive)"}
{"smiles": "OC(c1cc(Cl)cc(Cl)c1)c1ncc(-c2ccccc2C(F)(F)F)[nH]1", "note": "(stereo not drawn)", "fluorescence intensity": "2910 (inactive)"}
{"smiles": "CCOC(=O)c1nnn(-c2nonc2-n2cccc2)c1CN1CCOCC1", "fluorescence intensity": "10800 (inactive)"}
{"smiles": "C=C(Br)Cn1c(CCCC)nc2ccccc21", "fluorescence intensity": "3410 (inactive)"}
{"smiles": "CN1C[C@@H](CO)O[C@@H](n2cnc3c(N4CCN(CCO)CC4)ncnc32)C1", "fluorescence intensity": "3470 (inactive)"}
{"smiles": "O=C(CCc1ccc(S(=O)(=O)N2CCOCC2)cc1)NN=C1CCCCCCC1", "fluorescence intensity": "2120 (inactive)"}
{"smiles": "COc1ccc(O)c(C=Nc2cc(C)on2)c1", "fluorescence intensity": "22400 (active)"}
{"smiles": "C[C@H]1CN([C@@H](C)CO)C(=O)Cc2cc(NS(C)(=O)=O)ccc2O[C@@H]1CN(C)CC1CC1", "fluorescence intensity": "3570 (inactive)"}
{"smiles": "CCCc1nc2oc3c(OCC)ncnc3c2c2c1COC(C)(C)C2", "fluorescence intensity": "19200 (active)"}
{"smiles": "CCOC(=O)c1cc(C)nc(S(C)(=O)=O)c1C#N", "fluorescence intensity": "6150 (inactive)"}
{"smiles": "COc1cc(C(O)c2nc(-c3cccc(C(=O)O)c3)cs2)ccc1F", "note": "(stereo not drawn)", "fluorescence intensity": "3440 (inactive)"}
{"smiles": "CN(C)CCN(Cc1ccccc1)S(=O)(=O)c1csc(C(N)=O)c1", "fluorescence intensity": "5470 (inactive)"}
{"smiles": "CCOc1ccc(OCC)c(NC(=O)C(NS(=O)(=O)c2ccc3c(c2)oc(=O)n3C)C(C)C)c1", "note": "(stereo not drawn)", "fluorescence intensity": "20600 (active)"}
{"smiles": "Nc1[nH]c(C(=O)c2ccccc2)c(-c2ccncc2)c1C(=O)NCc1cccc2ccccc12", "fluorescence intensity": "5030 (inactive)"}
{"smiles": "CCOC(=O)N1CCN(C(=O)COc2ccc3oc4c(c3c2)CCCC4)CC1", "fluorescence intensity": "4590 (inactive)"}
{"smiles": "CC1(C(=O)Nc2cccc(Oc3ccccc3)c2)CCN1Cc1ccccc1Cl", "note": "(stereo not drawn)", "fluorescence intensity": "2960 (inactive)"}
{"smiles": "O=C(c1ccc(F)cc1)N1CCC(C(=O)N2CCN(S(=O)(=O)c3ccccc3Br)CC2)CC1", "fluorescence intensity": "6500 (inactive)"}
{"smiles": "COC(=O)[C@@]1(Cc2ccc(F)cc2)[C@H]2c3cc(C(=O)N4CCCC4)n(C[C@H](O)CO)c3C[C@H]2CN1C(=O)c1ccccc1", "fluorescence intensity": "4320 (inactive)"}
{"smiles": "COc1cc(C2C(C(=O)OCCC#N)=C(C)NC3=C2S(=O)(=O)c2ccccc23)cc(OC)c1OC", "note": "(stereo not drawn)", "fluorescence intensity": "9630 (inactive)"}
{"smiles": "O=C(CSc1nnc(-c2ccncc2)n1C1CCCCC1)Nc1ccccc1", "fluorescence intensity": "20700 (active)"}
{"smiles": "CCOC(=O)C1CCN(c2ncnc3c2oc2ccc(Br)cc23)CC1", "fluorescence intensity": "22700 (active)"}
{"smiles": "Cc1cccc(N2CCN(c3ccc(C(N)=O)cc3[N+](=O)[O-])CC2)c1C", "fluorescence intensity": "4080 (inactive)"}
{"smiles": "COC(=O)c1nc2n(n1)C(c1ccc([N+](=O)[O-])cc1)C(C(=O)Nc1ccc(Cl)cc1)=C(C)N2", "note": "(stereo not drawn)", "fluorescence intensity": "2390 (inactive)"}
{"smiles": "Cc1cc(C)c(S(=O)(=O)NCC2CCC(C(=O)NCc3ccc4c(c3)OCO4)CC2)c(C)c1", "note": "(stereo not drawn)", "fluorescence intensity": "8390 (inactive)"}
{"smiles": "CCOc1cc(C)c(Cl)cc1S(=O)(=O)n1nnc2ccccc21", "fluorescence intensity": "10500 (inactive)"}
{"smiles": "CSc1ccc(/C=N\\NC(=O)COc2ccc(Cl)cc2Br)cc1", "fluorescence intensity": "17700 (active)"}
{"smiles": "COc1ccc(S(=O)(=O)N2CCC(C(=O)N3CCc4ccccc4C3)CC2)cc1OC", "fluorescence intensity": "18500 (active)"}
{"smiles": "O=C(CC(=O)N/N=C\\c1ccc(F)cc1)NCCc1ccccc1", "fluorescence intensity": "3990 (inactive)"}
{"smiles": "CC(C)c1cccc(-c2csc(C(O)c3ccccc3)n2)c1", "note": "(stereo not drawn)", "fluorescence intensity": "3800 (inactive)"}
{"smiles": "CC1(C(=O)OCC(=O)Nc2ncc(Cl)cc2Cl)CC1(Cl)Cl", "note": "(stereo not drawn)", "fluorescence intensity": "4330 (inactive)"}
{"smiles": "CC1(C(=O)NS(=O)(=O)c2ccccc2)CCN1C(=O)C/C=C/c1ccccc1", "note": "(stereo not drawn)", "fluorescence intensity": "3600 (inactive)"}
{"smiles": "COc1ccc(C(=O)N/N=C2\\CCS(=O)(=O)c3ccc(F)cc32)cc1OC", "fluorescence intensity": "4530 (inactive)"}
{"smiles": "O=C(NNc1cc(Cl)ccc1Cl)c1cccnc1Cl", "fluorescence intensity": "4240 (inactive)"}
{"smiles": "C#CCCCc1nc2ccccc2c(=O)n1N", "fluorescence intensity": "2060 (inactive)"}
{"smiles": "Cc1c(C=O)c2ccccn2c1C(=O)c1ccncc1", "fluorescence intensity": "20400 (active)"}
{"smiles": "CC(C)C[C@H]1CNC(=O)C(=O)N1C[C@@H]1CCCN1C[C@H](Cc1ccccc1)N1C[C@H](CC(C)C)N(CC2CCCCCC2)C(=O)C1=O", "fluorescence intensity": "5660 (inactive)"}
{"smiles": "Cc1csc(=O)n1CCC(=O)OCC(=O)NNC(=O)c1ccc(Br)cc1", "fluorescence intensity": "3030 (inactive)"}
{"smiles": "COc1ccc(OC)c(C(=O)c2ccc(C(=O)N3CCN(Cc4csc(C)n4)CC3)cc2)c1", "fluorescence intensity": "4240 (inactive)"}
{"smiles": "Cc1cccc(-n2ncc(Cl)c(Cl)c2=O)c1", "fluorescence intensity": "3990 (inactive)"}
{"smiles": "Cc1nc2c(-c3ccc(F)cc3)c(C)nn2c(C)c1CCC(=O)NCc1ccco1", "fluorescence intensity": "5410 (inactive)"}
{"smiles": "CCN(CC)C(=O)CSc1ncnc2c1cnn2-c1ccccc1", "fluorescence intensity": "3150 (inactive)"}
{"smiles": "COc1ccc(C(=O)Nc2cc(S(=O)(=O)N3CCCC3)ccc2Cl)cc1", "fluorescence intensity": "3660 (inactive)"}
{"smiles": "Cc1nc(CC(=O)NNS(=O)(=O)c2ccc(F)c(Cl)c2)cs1", "fluorescence intensity": "2630 (inactive)"}
{"smiles": "NC(=O)CSc1c[nH]c2ccccc12", "fluorescence intensity": "20300 (active)"}
{"smiles": "O=C(Nc1ccc(Cl)cn1)c1ccccc1-c1ccccc1", "fluorescence intensity": "3610 (inactive)"}
{"smiles": "Cc1ccc(S(=O)(=O)C2(S(=O)(=O)c3ccc(C)cc3)CCCC2)cc1", "fluorescence intensity": "6800 (inactive)"}
{"smiles": "Cc1ccc(S(=O)(=O)N2CC[C@H]3[C@@H](C2)C(=O)C[C@@H](c2ccccc2)N3S(=O)(=O)c2ccc(C)cc2)cc1", "fluorescence intensity": "6280 (inactive)"}
{"smiles": "C=CCC[C@H](CCCCC)OC(=O)/C=C/[C@H](O)[C@@H](O)C[C@@H](O)CC=C", "fluorescence intensity": "4110 (inactive)"}
{"smiles": "O=C(Nc1cccnc1)c1noc2c1CCCCC2", "fluorescence intensity": "24400 (active)"}
{"smiles": "COc1ccc2c(c1)CCc1c(C(=O)N3CCc4ccccc4C3)noc1-2", "fluorescence intensity": "21600 (active)"}
{"smiles": "Cc1cc(OCC(=O)N(C)c2c(N)n(Cc3ccccc3)c(=O)[nH]c2=O)c(C(C)C)cc1Cl", "fluorescence intensity": "5120 (inactive)"}
{"smiles": "Cc1ccn(CC(=O)N2N=C(C(F)F)CC2(O)C(F)F)n1", "note": "(stereo not drawn)", "fluorescence intensity": "2400 (inactive)"}
{"smiles": "CC1CCN(C(=O)c2cc3nc(C4CC4)cc(C(F)(F)F)n3n2)CC1", "fluorescence intensity": "3040 (inactive)"}
{"smiles": "Cc1ccc(SCC2=NNC(=O)C2)cc1", "fluorescence intensity": "22700 (active)"}
{"smiles": "O=C(OCC#CCSc1nnc(-c2ccncc2)o1)c1sc2ccccc2c1Cl", "fluorescence intensity": "2840 (inactive)"}
{"smiles": "CCOC(=O)C1CCN(Cc2coc3ccc(Cl)cc3c2=O)CC1", "fluorescence intensity": "20400 (active)"}
{"smiles": "CN(C(=O)c1cccc(NC(=O)C2CCN(C(=O)OC(C)(C)C)CC2)c1)C1CCC1", "fluorescence intensity": "4250 (inactive)"}
{"smiles": "CC(C)C(=O)N1c2ccccc2NC2=C(C(=O)CCC2)C1c1ccc(N(C)C)cc1", "note": "(stereo not drawn)", "fluorescence intensity": "3590 (inactive)"}
{"smiles": "CC1CC(C)CN(CC(=O)N2c3ccccc3CCc3ccccc32)C1", "note": "(stereo not drawn)", "fluorescence intensity": "17600 (active)"}
{"smiles": "O=S(=O)(NCCc1ccccc1)c1ccccc1", "fluorescence intensity": "3470 (inactive)"}
{"smiles": "C#CCN(C[C@H]1[C@H](OC(=O)NC2CCCC2)[C@H](OC(=O)NC2CCCC2)C[C@H]2C(=O)N(c3ccccc3)C(=O)[C@@H]12)S(=O)(=O)c1ccc(C)cc1", "fluorescence intensity": "3750 (inactive)"}
{"smiles": "OC(c1ccc(Cl)cc1)C(CN1CCOCC1)c1ccccc1", "note": "(stereo not drawn)", "fluorescence intensity": "3680 (inactive)"}
{"smiles": "C[C@H](NC(=O)[C@@H]1CCCN1C(=O)[C@@H]1CCCN1C(=O)c1ccccc1)c1ccccc1", "fluorescence intensity": "6120 (inactive)"}
{"smiles": "O=C(NCCCN1CCOCC1)c1ccc([N+](=O)[O-])cc1[N+](=O)[O-]", "fluorescence intensity": "4500 (inactive)"}
{"smiles": "Cc1ccc(S(=O)(=O)Nc2ccc3ncccc3c2)cc1", "fluorescence intensity": "22700 (active)"}
{"smiles": "O=C1CN(C(=O)COC(=O)/C=C/c2ccc(F)cc2)c2ccccc2N1", "fluorescence intensity": "2990 (inactive)"}
{"smiles": "Cc1ccc(C(C)NC(=O)Cn2nc(C)c([N+](=O)[O-])c2C)cc1", "note": "(stereo not drawn)", "fluorescence intensity": "8570 (inactive)"}
{"smiles": "COC(=O)[C@@]1(Cc2ccc(OC)cc2)[C@H]2c3cc(C(=O)N4CCCC4)n(Cc4ccc(OC(F)(F)F)cc4)c3C[C@H]2CN1C(=O)c1ccccc1", "fluorescence intensity": "5540 (inactive)"}
{"smiles": "Cc1ccc(C)c(NC(=O)c2ccc3nccnc3c2)c1", "fluorescence intensity": "4320 (inactive)"}
{"smiles": "Cc1cc(N2CCN(S(=O)(=O)c3ccc(C)c(C)c3)CC2)c2ccccc2n1", "fluorescence intensity": "23300 (active)"}
{"smiles": "CC(Oc1ccc2c(-c3ccccc3)cc(=O)oc2c1)C(=O)NC(Cc1c[nH]c2ccccc12)C(=O)O", "note": "(stereo not drawn)", "fluorescence intensity": "3610 (inactive)"}
{"smiles": "C=C1C(=O)OC2C1CCC(C)=CCCC1(C)OC21", "note": "(stereo not drawn)", "fluorescence intensity": "6040 (inactive)"}
{"smiles": "CSc1ncnc2c1ncn2CCCNCC1CCCCC1", "fluorescence intensity": "3580 (inactive)"}
{"smiles": "CCOc1ccc(C(=O)Nc2ccc(S(=O)(=O)Nc3cc(C)on3)cc2)cc1", "fluorescence intensity": "3660 (inactive)"}
{"smiles": "CC(C)(C)NS(=O)(=O)c1ccc(NC(=O)C2CCCO2)cc1", "note": "(stereo not drawn)", "fluorescence intensity": "3950 (inactive)"}
{"smiles": "CCCCn1nc(C(=O)N2CCc3ccccc32)c2ccccc2c1=O", "fluorescence intensity": "23400 (active)"}
{"smiles": "COC(=O)C1C(=O)CC(C)(O)C(C(=O)OC)C1c1ccc2c(c1)OCO2", "note": "(stereo not drawn)", "fluorescence intensity": "8340 (inactive)"}
